In the library only some 1% were active in any assay of this set; here they are far more common.
Sa RN4220 lethal: kills Staphylococcus aureus RN4220; inhibition, % (concentration not given with the values); actives 0.33% (n = 330,000); S. aureus RN4220 growth, OD600, 16 h; in the data active = inhibition above about 85%;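 note: plate controls were untreated cells for no effect and reference antibiotic for full effect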
ugtP null kill: growth inhibition of S. aureus ugtP deletion strain; actives 0.54% (n = 330,000); S. aureus RN4220 ugtP deletion, OD600 growth, 16 h; growth inhibition, % (test concentration not listed); in the data active = growth inhibition above about 68%;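 note: plate controls were untreated wells for no effect and antibiotic for full effect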
SSB-PriA inh: K. pneumoniae PriA-SSBct interaction inhibition; AlphaScreen SSBct-PriA binding, biotinylated peptide; inhibition, % at 33 µM; actives 0.6% (n = 430,000); AID 1272365; in the data active = inhibition mostly above about 37%, no sharp cut-off; inactive = mostly below about 20%;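 note: plate controls were negative control peptide for no effect and reference peptide for full effect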
* marks the source's active call; other numbers are inactive results.

`COc1cccc(N/C(N)=N/c2nc(CSc3ccccn3)cc(=O)[nH]2)c1` gave Sa RN4220 lethal 7.6 and ugtP null kill 3.3.
CCCCCn1c(NS(=O)(=O)c2ccc3ccccc3c2)c(S(=O)(=O)c2ccc(C)cc2)c2nc3ccccc3nc21 was read as SSB-PriA inh 62.2*.
CCCN1CCCc2cc(CCNS(=O)(=O)c3ccccc3)ccc21 was read as SSB-PriA inh 86.3.
Screening CN1c2ccccc2C(C)(C)C12C=Cc1cc(O)ccc1O2 (stereo not drawn) returned Sa RN4220 lethal 2.9, ugtP null kill 3.1 and SSB-PriA inh 39.4*.
COc1ccc(CNC(=O)NCC2(c3ccsc3)CCCC2)cc1 was read as SSB-PriA inh 2.0.
`O=C1/C(=C/c2ccco2)Oc2c1ccc1c2CN(Cc2ccccn2)CO1` gave SSB-PriA inh 97.0*.
O=C(CN1C(=O)CCC1=O)N1CCC(CSC2=NCCS2)CC1 was read as SSB-PriA inh -8.0.
CN(C)CCNC(=O)C(=O)Nc1cccc(F)c1 was read as SSB-PriA inh 1.0.
For CS(=O)(=O)N1CCN(C[C@H](O)c2cccs2)CC1 the results were SSB-PriA inh -7.0.
Screening CCCOc1ccc(C(=O)CCCC(=O)c2ccc(OCCC)cc2)cc1 returned Sa RN4220 lethal 2.2, ugtP null kill -1.9 and SSB-PriA inh -7.6.
`CCCCCc1ccc(OCCCC[n+]2cccc(C)c2)c(CCCCC)c1` gave SSB-PriA inh -16.4.
Screening Cc1[nH]nc(-c2nn3c(-c4ccccn4)nnc3s2)c1Br returned SSB-PriA inh 67.5*.
N#Cc1nc(-c2cccs2)oc1NCc1ccc2c(c1)OCO2 was read as Sa RN4220 lethal -5.1, ugtP null kill 10.5 and SSB-PriA inh 48.2*.
CCCCNC(=O)c1ccc2nc(N)sc2c1 was read as SSB-PriA inh 52.2.
O=C(C[n+]1cc(-c2ccc(Cl)cc2)n2c1CCC2)N1c2ccccc2Sc2ccccc21 was read as Sa RN4220 lethal 10.6, ugtP null kill -13.5 and SSB-PriA inh 17.6.
O=C(CCS(=O)(=O)c1ccccc1)N1CCN(c2cc(C(F)(F)F)ncn2)CC1 was read as SSB-PriA inh -18.0.
`O=C(NCCn1ccnc1-c1ncccn1)c1ccc(Cl)s1` gave SSB-PriA inh 5.0.
O=C1/C(=C/c2ccncc2)Oc2c1ccc1c2CN(Cc2ccc3c(c2)OCO3)CO1 was read as SSB-PriA inh -5.0.
`O=C(Nc1nc(-c2ccc(-c3ccccc3)cc2)cs1)C1=COCCO1` gave Sa RN4220 lethal 2.2, ugtP null kill -5.7 and SSB-PriA inh -2.9.
For CC[n+]1c(/C=C/c2ccccc2OC)sc2ccccc21 the results were SSB-PriA inh 4.0.
Screening COCC1=C(C(=O)OC(C)OC(=O)OC(C)C)N2C(=O)C(NC(=O)C(=NOC)c3csc(N)n3)C2SC1 (stereo not drawn) returned Sa RN4220 lethal 67.6 and ugtP null kill 43.0.
For Cc1cc(C([O-])=C(C(=S)Nc2ccc(F)cc2)[n+]2ccccc2)c(C)n1Cc1ccccc1Cl the results were SSB-PriA inh 4.2.
For C=CCN[C@@H](CC(=O)Nc1cc(C)ccc1O)C(=O)O the results were SSB-PriA inh -6.0.
For CC1CN(CC(=O)Nc2ccccc2F)CC(C)O1 (stereo not drawn) the results were SSB-PriA inh 0.0.
COc1cccc(-c2nc(CSc3nc4ccccc4n4c(C(C)C)nnc34)c(C)o2)c1OC was read as SSB-PriA inh -20.0.
For CC(=O)Nc1ccc(S(=O)(=O)NCCc2cn3ccc(C)cc3n2)cc1 the results were SSB-PriA inh 0.0.
For Cc1c(C(=O)Nc2nc(-c3ccccn3)cs2)oc2ccccc12 the results were Sa RN4220 lethal 83.3, ugtP null kill 81.2 and SSB-PriA inh 68.9*.
`Cc1cc(=O)[nH]c(-n2nc(C)cc2N)n1` gave SSB-PriA inh 96.0*.
`COc1ccc(-c2nn3c(-c4ccccn4)nnc3s2)cc1OC` gave Sa RN4220 lethal 2.3, ugtP null kill -1.1 and SSB-PriA inh 1.5.
`O=C(NN=Cc1ccc(-c2cccc(C(F)(F)F)c2)o1)c1ccccc1O` gave SSB-PriA inh -17.3.
Screening COc1ccc(OC)c2sc(N(CCCN3CCOCC3)C(=O)c3ccccc3SC)nc12 returned SSB-PriA inh 28.0*.
Screening O=[N+]([O-])c1ccc(N2CCCC2)cc1N1CCCCCC1 returned SSB-PriA inh 60.8*.
Screening CC1=CC(=NNc2ccccc2[N+](=O)[O-])CC(C)(C)C1 returned Sa RN4220 lethal 5.9, ugtP null kill 52.5 and SSB-PriA inh 116.7*.
`O=C(O)/C=C/c1ccc([N+](=O)[O-])o1` gave Sa RN4220 lethal 2.7, ugtP null kill 27.5 and SSB-PriA inh 8.3.
CCc1sc(C(=O)Nc2nc(-c3ccccn3)cs2)cc1C was read as Sa RN4220 lethal 35.6, ugtP null kill 1.1 and SSB-PriA inh 13.0.
Screening O=C(CSc1nc(CC(=O)Nc2nccs2)cs1)Nc1ccc(F)cc1 returned SSB-PriA inh -1.0.
Screening CO[C@@]1(NC(=O)CSCC#N)C(=O)N2C(C(=O)O)=C(CSc3nnnn3C)CSC21 (stereo partly drawn) returned Sa RN4220 lethal 2.8 and ugtP null kill 6.3.
`O=[N+]([O-])c1ccccc1N1CCN(c2ccc([N+](=O)[O-])c3cccnc23)CC1` gave SSB-PriA inh 75.4*.
Screening CCC(=O)OCC(=O)Nc1ccc(OC)cc1[N+](=O)[O-] returned Sa RN4220 lethal 0.8, ugtP null kill -5.0 and SSB-PriA inh -9.2.
`O=C(Cc1ccc(F)cc1)NCCS(=O)(=O)N1CCN(c2cccc(Cl)c2)CC1` gave Sa RN4220 lethal 0.4, ugtP null kill -0.1 and SSB-PriA inh 38.4*.
For CCCOc1ccc(-c2csc(NC(=O)c3ccc(Cl)cc3Cl)n2)cc1 the results were SSB-PriA inh 3.0.
For COc1cccc(C(=O)Nc2nnc(-c3ccc(Cl)cc3)o2)c1 the results were Sa RN4220 lethal 99.2*, ugtP null kill 99.9* and SSB-PriA inh -11.1.
Screening O=C(NN=C1CCCCc2ccccc21)c1ccccn1 returned Sa RN4220 lethal 5.4, ugtP null kill 8.1 and SSB-PriA inh 2.7.
Cc1cc(NN=Cc2c(O)ccc3ccccc23)nc(-c2ccccc2O)n1 was read as Sa RN4220 lethal 99.0*, ugtP null kill 98.3* and SSB-PriA inh 1.8.
`COc1cc(NS(=O)(=O)c2cc3c(cc2C)NC(=O)CO3)cc(OC)c1` gave Sa RN4220 lethal 14.9, ugtP null kill 1.6 and SSB-PriA inh -6.2.
For CN(C)C(=O)Nc1ccc(Br)cc1 the results were SSB-PriA inh -2.0.
Screening O=S(=O)(NCCn1ccc(-c2cccs2)n1)c1ccc2c(c1)CCCC2 returned SSB-PriA inh -9.0.
For CCCC12CN3CC(CCC)(CN(C1)C3c1ccccn1)C2=O (stereo not drawn) the results were Sa RN4220 lethal 1.1, ugtP null kill -0.1 and SSB-PriA inh 58.0*.
For O=C(CSc1cccc2cccnc12)N1CCCCCC1 the results were SSB-PriA inh 101.8*.
